Most compounds without a hit are left out; they make up all but 3.2% or so of the library.
CHT PAM: CHT positive allosteric modulators, primary screen, cell-based, membrane potential dye, choline EC20; B-score at 10 µM; CHT-expressing cells; active compounds read high; LV-AA mutant CHT in HEK293 cells; High affinity choline transporter 1 (Homo sapiens), Q9GZV3; hit rate 0.49% among 310,000;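 active = initial fluorescence not abnormally high and integrated response B-score, plate-corrected, over 3 SD above library mean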
Rce1 inh: yeast Rce1p protease inhibitors, primary screen, biochemical, fluorescence, cell-free homogeneous. yeast membranes, quenched prenylated peptide cleavage fluorescence. calls only. hit rate 0.27% among 290,000;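 active = fall in fluorescence gain of 50% or more versus controls, with final raw signal at or below 3038400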
Target sequence (Q03530 whole entry, looked up): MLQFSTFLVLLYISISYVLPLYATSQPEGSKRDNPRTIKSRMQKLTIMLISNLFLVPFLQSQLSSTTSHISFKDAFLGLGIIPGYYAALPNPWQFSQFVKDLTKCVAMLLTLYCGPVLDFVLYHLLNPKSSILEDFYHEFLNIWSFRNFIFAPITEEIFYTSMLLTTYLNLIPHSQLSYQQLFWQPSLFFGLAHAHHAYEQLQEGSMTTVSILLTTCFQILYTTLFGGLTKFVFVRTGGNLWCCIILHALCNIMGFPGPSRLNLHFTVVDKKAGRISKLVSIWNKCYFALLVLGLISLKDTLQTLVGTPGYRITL
ANO1 block: TMEM16A chloride channel inhibitors, primary screen, cell-based, HTS; normalized B-score (activity score, 25-100; higher = stronger inhibition) at 10 µM; HEK293 TMEM16A/YFP iodide influx fluorescence, ionomycin; hit rate 1.2% among 310,000; Anoctamin-1 (Mus musculus), Q8BHY3;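 active = ratio plate-corrected score three or more library SD toward inhibition, starting fluorescence score within five deviations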;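 note: score derived from kinetic fluorescence span divided by baseline fluorescence per well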
Kir21 block: inhibitors of mouse Kir2.1 inward-rectifier potassium channel; Inward rectifier potassium channel 2 (Mus musculus), P35561; B-score at 10 µM; HEK293-Kir2.1, FluxOR thallium flux fluorescence; active compounds read low; hit rate 0.85% among 310,000;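 active = fluorescence ratio B-score at or below minus 3 SD of library scores, with starting-brightness B-score within 2 SD, cut at about -4.2 in these data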;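 note: channel flux triggered by added potassium and thallium sulfate stimulus; B-score of peak minus minimum fluorescence over baseline after thallium stimulus; more negative B-score means stronger Kir2.1 block with less thallium influx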
ANO1 activ: TMEM16A chloride channel activators or potentiators, primary screen, cell-based, HTS | AID 623877, 2012 | hit rate 0.3% among 340,000 | B-score at 10 µM | Anoctamin-1 (Mus musculus), Q8BHY3 | HEK293 TMEM16A/YFP-H148Q/I152L, iodide quench fluorescence; active compounds read low;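 active = fluorescence-ratio B-score plate-corrected deviation score at least 3 library SD below zero, with starting fluorescence score within 5 deviations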;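 note: channel opened by trigger with iodide after compound preincubation; score built on the fluorescence ratio of max minus min over baseline; more negative score means more quench and so TMEM16A activation or potentiation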
CHT inh: inhibitors of human choline transporter CHT; B-score at 10 µM; CHT-expressing cells, membrane potential dye, choline response; active compounds read low; High affinity choline transporter 1 (Homo sapiens), Q9GZV3; hit rate 0.86% among 310,000;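 active = B-score over 3 SD under the library average, and starting fluorescence ratio not unusually high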;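 note: choline stimulus applied at its EC90 after an EC20 pre-addition; B-score computed on integrated fluorescence ratio after choline addition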
CHT act confirm: CHT activators, confirmation, cell-based, membrane potential dye, duplicate; shares compounds with CHT PAM; CHT-expressing cells, membrane potential dye fluorescence (FDSS); % of choline EC20–EC90 response window; HEK293 expressing CHT LV-AA mutant; choline added at its EC20; activation, % at 10 µM; hit rate 91% among 2,500;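 active = primary screen active, with duplicate mean activation above negative control mean plus 3 SD, cut at about 11% in these data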
HEK293 MP dye: membrane potential response in parental HEK293 cells, counter-screen for CHT activator project, cell-based, membrane potential dye; shares compounds with CHT PAM; hit rate 62% among 2,500; ratio readout change at 10 µM, hits read low; membrane potential dye fluorescence (FDSS); measured after EC20 choline addition;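 active = duplicate-averaged ratio beyond 3 SD from buffer wells, up or down, though filed actives are nearly all decreases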
A number is an active result; n = inactive; x = no result given.

SMILES | CHT PAM | Rce1 inh | ANO1 block | Kir21 block | ANO1 activ | CHT inh | CHT act confirm | HEK293 MP dye
Cc1cnc(NC(=O)C2CC=CCC2)s1 (configuration not stated) | n | n | n | n | n | n | x | x
CC1=C(C(=O)OCc2ccccc2)C(c2ccc(Br)cc2)NC(=O)N1CCCCCC(=O)O (configuration not stated) | n | n | n | n | n | n | x | x
Cc1ccccc1OCC(O)CNC1CCC(NCC(O)COc2ccccc2C)CC1 (configuration not stated) | n | n | n | -5.5 | n | n | 21 | n
O=C(COc1ccc(Br)cc1CNC1CCCC1)Nc1ccccc1 | n | n | n | n | n | n | n | n
Cc1ccc2nc(N3CCN(C)CC3)c(C=O)c(=O)n2c1 | n | n | n | n | n | n | 74 | -51
Cc1ccc2nc3c(cc(C#N)c(=N)n3Cc3cccnc3)c(=O)n2c1 | 8.5 | n | n | n | x | n | 41 | -28
Cc1nn(-c2ccccc2)c(C)c1/C=N/n1c(-c2ccc(Cl)cc2)n[nH]c1=S | n | n | n | n | n | n | n | n
CN1CCN(c2ccccc2NC(=O)c2cccc([N+](=O)[O-])c2)CC1 | n | n | n | n | n | n | 52 | -44
CN(Cc1ccccc1)C(=O)CSc1n[nH]c(N)n1 | n | n | n | n | n | n | x | x
CCCN(CCC)CCCNC(=S)Nc1ccc2nc(N3CCN(C)CC3)cc(C)c2c1 | n | n | n | n | n | n | 52.0 | -26.7
O=C(CCC1CCCCC1)NCCN1C2=NC[C@@H](Cc3ccccc3)N2C[C@H]1Cc1ccc(O)cc1 | 13 | n | n | -4.5 | n | n | 37 | n
Cc1ccc(-n2cc(CNCCCn3ccnc3C)c(-c3ccc(F)cc3)n2)cc1 | n | n | n | -7.9 | n | n | 32 | -32
CCOc1ccccc1N1CC(C(=O)Nc2ccccc2N2CCCC2)CC1=O (configuration not stated) | n | n | n | n | n | n | x | x
CN1CCN(c2ccc([N+](=O)[O-])cc2NC(=O)c2ccccc2)CC1 | 8.5 | n | n | n | n | n | 62 | -88
CCOC(=O)C(C)On1c(-c2ccccc2)nc2ccc([N+](=O)[O-])cc21 (configuration not stated) | n | n | n | n | n | n | 16 | -20
Cn1c(-c2cccs2)[n+](C)c2ccccc21 | 9.8 | n | n | n | n | n | 62 | -56
CC(=O)c1c(C)nc2sc3c(=N)n(N)cnc3c2c1-c1ccc(Cl)cc1 | 6.7 | n | n | n | n | n | 50 | -40
CC(NCc1cc(Br)ccc1OCC(=O)NCc1ccccc1)c1ccccc1 (configuration not stated) | n | n | n | -15.5 | n | n | n | n
COc1cccc(C(=O)NCC(c2cccs2)N2CCc3ccccc32)c1 (configuration not stated) | 6.36 | n | n | n | n | n | 25.0 | n
Cc1ccc(S(=O)(=O)N(C)c2ccc(OCC(=O)Nc3nc4c(ccc5ccccc54)s3)cc2)cc1 | n | n | n | n | n | n | x | x
COn1c2c(c3c4nonc4ccc31)CCCC2 | n | n | n | n | n | n | x | x
O=C(CCCSc1nc2ccccc2[nH]1)NC1CCCCC1 | n | n | n | n | n | n | x | x
CCOC(=O)C1CCN(C(=O)c2ccc3c(c2)NC(=O)/C(=C\c2ccc(C)cc2)S3)CC1 | n | n | n | n | n | n | x | x
Cc1ccc(NC(=O)CN(C)C(=O)Cc2c(Cl)cccc2Cl)cc1 | n | n | n | n | n | n | x | x
CCOC(=O)c1cnc2c(cnn2C)c1NCCCN(C)C | n | n | n | n | n | n | x | x
CS(=O)(=O)Nc1cccc(C2=NN(S(=O)(=O)c3ccccc3)C(c3ccco3)C2)c1 (configuration not stated) | n | n | n | n | n | n | 26 | n
